Test results from PubChem BioAssay (Tox21).
Values joined by “and” are separate entries in the source; they are usually repeats but may differ in a detail not shown here. Identical values can stand only once. Results filed as inconclusive are left out. Some structures have more than one record in an assay (separate samples or runs), and their calls can disagree. Active and inactive are the calls of the source. Unless noted, the call rests on the fitted dose curve; in most records, active means well fitted curve in the direction sought with a large enough effect in the repeat runs; inconclusive means weak or mixed curves; inactive means no such curve, though single readings can be large; an effect the other way counts as inactive or inconclusive.

Legend:
[1] = qHTS assay to identify small molecule agonists of the androgen receptor (AR) signaling pathway in the presence of an antagonist - cell viability counter screen (AID 1259379); further: nearly all actives have a fitted effect of over 25% in size; further: potency means the concentration at half of the fitted maximal effect
Method in brief: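 Cells: MDA-kb2 (MMTV-luc, AR and GR elements), 3,000/well, 5 hr settle. Added: nilutamide 3.0uM final, then compounds (15 conc.). Incubation: 16 hr, 37C, no CO2. Read-out: CellTiter-Fluor, 1 hr, fluorescence.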

[2] = qHTS assay to identify small molecule agonists of the estrogen receptor beta (ER-beta) signaling pathway - cell viability counter screen (AID 1259380); further: nearly all actives have a fitted effect of over 30% in size; further: potency means the concentration at half of the fitted maximal effect
Method in brief: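 HEK293T ER-beta-UAS-bla; 2% CS-FBS; 6 hr pre-plate, 16 hr cpd at 37C/5% CO2; LiveBLAzer read first, then CellTiter-Glo 30 min RT, luminescence.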

[3] = molecular target: Androgen receptor (Homo sapiens) (UniProt P10275); assay: qHTS assay to identify small molecule agonists of the androgen receptor (AR) signaling pathway in the presence of an antagonist (AID 1259381; calls by dose curve; further: nearly all actives have a fitted effect of over 15% in size)
Method in brief: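 MDA-kb2 cells, 3,000/well, rested 5hr at 37C/0% CO2 → nilutamide 3.0uM final or buffer → compounds, 15 conc. → 16hr at 37C → ONE-Glo, 30min RT → luminescence.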

[4] = qHTS assay to identify small molecule antagonists of the estrogen receptor beta (ER-beta) signaling pathway - cell viability counter screen (AID 1259382); further: nearly all actives have a fitted effect of over 55% in size; further: potency means the concentration at half of the fitted maximal effect
Method in brief: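 Cells: ER-beta-UAS-bla HEK293T, 2,000/well, 2% CS-FBS, 6 hr settle. Cpd + E2 (1nM final), 16 hr, 37C/5% CO2. Bla FRET substrate 2 hr RT, then CellTiter-Glo 30 min RT, luminescence.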

[5] = molecular target: Estrogen receptor (Homo sapiens) (UniProt P03372); assay: qHTS assay to identify small molecule agonists of the estrogen receptor alpha (ER-alpha) signaling pathway in the presence of an antagonist (AID 1259383; calls by dose curve; further: nearly all actives have a fitted effect of over 15% in size; further: potency means the concentration at half of the fitted maximal effect; on activation: top concentration of the series differs between compounds)
Method in brief: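 VM7Luc4E2, endog. ER-alpha + 4×ERE-luc; charcoal-stripped FBS, phenol red-free, 5 d; 24hr plating; +10.0nM ICI-182,780 (final); cpds 15 conc, 22hr, 37C/5% CO2; ONE-Glo luminescence.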

[6] = qHTS assay to identify small molecule agonists or antagonists of the thyroid stimulating hormone receptor (TSHR) signaling pathway - wild type cell line counter screen (AID 1259384; calls by dose curve)
Method in brief: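 Wild-type HEK293 cells were plated 18 h at 37 C/5% CO2, pin-dosed with compound plus Ro20-1724 medium, held 30 min at room temperature, then given cAMP-d2 and anti-cAMP-cryptate; fluorescence was read after 1 h. Fifteen concentrations, triplicate.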

[7] = molecular target: Thyrotropin receptor (Homo sapiens) (UniProt P16473); assay: qHTS assay to identify small molecule antagonists of the thyroid stimulating hormone receptor (TSHR) signaling pathway (AID 1259385; calls by dose curve; further: nearly all actives have a fitted effect of over 20% in size)
Method in brief: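 TSHR-HEK293 cells were plated and held 18 h at 37C/5% CO2, then given compound plus Ro20-1724 and stimulated with TSH at 1.5 ng/mL final. After 30 min at room temperature, cAMP was detected with cAMP-d2/anti-cAMP-cryptate (1 h) by fluorescence.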

[8] = qHTS assay to identify small molecule agonists of the estrogen receptor alpha (ER-alpha) signaling pathway in the presence of an antagonist - cell viability counter screen (AID 1259386);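 further: cells exposed to compounds for 22 h at 37 °C before the viability read; nearly all actives have a fitted effect of over 30% in size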; further: potency means the concentration at half of the fitted maximal effect
Method in brief: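 VM7Luc4E2, stripped-serum pre-culture 5 d; 24hr plating; +ICI-182,780 10.0nM final; cpds 15 conc, 22hr, 37C/5% CO2; CellTiter-Fluor added at 21hr, fluorescence 1hr later.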

[9] = molecular target: Estrogen receptor beta (Homo sapiens) (UniProt Q92731); assay: qHTS assay to identify small molecule agonists of the estrogen receptor beta (ER-beta) signaling pathway (AID 1259377; active means well fitted activation curve with a large enough effect in the signal ratio in the repeat runs, not every such curve was filed as active; the % refers to the signal ratio)
Method in brief: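 HEK293T ER-beta-UAS-bla; 2% charcoal-stripped FBS; cells pre-incubated 6 hr, compound 16 hr, 37C/5% CO2; LiveBLAzer B/G FRET substrate 2 h RT; fluorescence intensity read.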

[10] = molecular target: Estrogen receptor beta (Homo sapiens) (UniProt Q92731); assay: qHTS assay to identify small molecule antagonists of the estrogen receptor beta (ER-beta) signaling pathway (AID 1259378; active means well fitted inhibition curve with a large enough effect in the signal ratio in the repeat runs, not every such curve was filed as active; the % refers to the signal ratio; further: potency means the concentration at half of the fitted maximal effect)
Method in brief: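 ER-beta-UAS-bla HEK293T (GripTite) cells in 2% charcoal-stripped FBS medium were preincubated 6 hr at 37C, dosed with compound, then stimulated with 1 nM E2 (final) for 16 hr; beta-lactamase reporter read by B/G FRET fluorescence after 2 hr substrate loading.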

Measured: Potency

Androgen receptor (Homo sapiens), sequence (P10275 whole entry, looked up): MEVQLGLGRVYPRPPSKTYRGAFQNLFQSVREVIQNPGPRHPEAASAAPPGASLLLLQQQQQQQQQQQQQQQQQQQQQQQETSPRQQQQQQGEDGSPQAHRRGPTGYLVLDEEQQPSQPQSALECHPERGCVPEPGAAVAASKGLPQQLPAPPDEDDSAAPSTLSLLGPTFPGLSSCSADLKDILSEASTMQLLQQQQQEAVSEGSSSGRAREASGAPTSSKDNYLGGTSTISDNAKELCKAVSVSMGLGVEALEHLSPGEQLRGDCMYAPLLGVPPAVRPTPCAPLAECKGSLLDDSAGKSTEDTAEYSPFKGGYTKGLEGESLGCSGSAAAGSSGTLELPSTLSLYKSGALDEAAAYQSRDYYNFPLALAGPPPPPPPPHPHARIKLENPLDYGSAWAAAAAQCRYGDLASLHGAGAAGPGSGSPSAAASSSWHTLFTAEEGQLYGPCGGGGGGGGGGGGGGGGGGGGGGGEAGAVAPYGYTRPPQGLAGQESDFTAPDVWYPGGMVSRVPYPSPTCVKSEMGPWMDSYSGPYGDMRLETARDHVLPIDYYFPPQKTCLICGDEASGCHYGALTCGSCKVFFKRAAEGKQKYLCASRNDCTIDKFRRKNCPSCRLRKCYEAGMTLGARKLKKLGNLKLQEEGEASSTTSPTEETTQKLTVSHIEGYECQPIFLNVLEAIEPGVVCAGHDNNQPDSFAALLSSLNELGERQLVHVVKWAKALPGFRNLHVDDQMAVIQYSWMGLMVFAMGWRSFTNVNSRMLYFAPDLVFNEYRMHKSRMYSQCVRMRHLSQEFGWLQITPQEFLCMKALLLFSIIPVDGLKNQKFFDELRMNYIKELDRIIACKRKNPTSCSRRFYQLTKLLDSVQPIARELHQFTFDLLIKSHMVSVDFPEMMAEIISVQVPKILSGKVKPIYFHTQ
Thyrotropin receptor (Homo sapiens), sequence (P16473 whole entry, looked up): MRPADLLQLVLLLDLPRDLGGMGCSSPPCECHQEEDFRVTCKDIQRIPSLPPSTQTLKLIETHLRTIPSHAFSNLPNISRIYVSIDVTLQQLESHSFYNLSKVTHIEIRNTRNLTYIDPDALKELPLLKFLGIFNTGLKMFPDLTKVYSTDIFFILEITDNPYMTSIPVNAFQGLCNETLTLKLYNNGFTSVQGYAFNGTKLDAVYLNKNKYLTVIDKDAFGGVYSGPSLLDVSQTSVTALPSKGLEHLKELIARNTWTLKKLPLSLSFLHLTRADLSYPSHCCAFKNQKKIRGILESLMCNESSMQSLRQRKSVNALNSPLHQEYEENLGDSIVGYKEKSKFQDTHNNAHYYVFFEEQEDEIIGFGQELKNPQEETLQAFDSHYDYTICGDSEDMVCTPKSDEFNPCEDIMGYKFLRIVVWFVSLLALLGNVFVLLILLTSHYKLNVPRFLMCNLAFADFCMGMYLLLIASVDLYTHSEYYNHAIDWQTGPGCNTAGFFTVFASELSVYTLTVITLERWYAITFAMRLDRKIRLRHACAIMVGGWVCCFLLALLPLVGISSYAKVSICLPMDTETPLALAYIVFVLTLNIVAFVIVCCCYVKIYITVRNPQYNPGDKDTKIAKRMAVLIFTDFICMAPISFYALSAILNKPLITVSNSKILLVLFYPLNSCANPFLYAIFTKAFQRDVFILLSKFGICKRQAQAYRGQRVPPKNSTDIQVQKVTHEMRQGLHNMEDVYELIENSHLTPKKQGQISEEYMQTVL
Estrogen receptor beta (Homo sapiens), sequence (Q92731 whole entry, looked up): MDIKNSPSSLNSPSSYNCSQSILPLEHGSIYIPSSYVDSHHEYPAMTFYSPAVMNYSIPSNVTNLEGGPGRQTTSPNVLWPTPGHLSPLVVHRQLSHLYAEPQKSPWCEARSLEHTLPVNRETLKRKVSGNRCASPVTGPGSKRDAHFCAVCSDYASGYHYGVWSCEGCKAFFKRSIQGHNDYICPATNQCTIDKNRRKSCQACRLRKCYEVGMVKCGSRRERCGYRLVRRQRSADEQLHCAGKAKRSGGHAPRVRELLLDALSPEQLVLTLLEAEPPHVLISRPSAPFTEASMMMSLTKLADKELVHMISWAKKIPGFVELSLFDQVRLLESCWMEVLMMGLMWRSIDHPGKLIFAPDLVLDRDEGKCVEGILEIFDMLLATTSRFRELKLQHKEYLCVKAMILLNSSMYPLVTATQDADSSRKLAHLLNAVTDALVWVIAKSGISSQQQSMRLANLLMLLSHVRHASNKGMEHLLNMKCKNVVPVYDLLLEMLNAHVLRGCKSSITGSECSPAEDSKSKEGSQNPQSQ
Estrogen receptor (Homo sapiens), sequence (P03372 whole entry, looked up): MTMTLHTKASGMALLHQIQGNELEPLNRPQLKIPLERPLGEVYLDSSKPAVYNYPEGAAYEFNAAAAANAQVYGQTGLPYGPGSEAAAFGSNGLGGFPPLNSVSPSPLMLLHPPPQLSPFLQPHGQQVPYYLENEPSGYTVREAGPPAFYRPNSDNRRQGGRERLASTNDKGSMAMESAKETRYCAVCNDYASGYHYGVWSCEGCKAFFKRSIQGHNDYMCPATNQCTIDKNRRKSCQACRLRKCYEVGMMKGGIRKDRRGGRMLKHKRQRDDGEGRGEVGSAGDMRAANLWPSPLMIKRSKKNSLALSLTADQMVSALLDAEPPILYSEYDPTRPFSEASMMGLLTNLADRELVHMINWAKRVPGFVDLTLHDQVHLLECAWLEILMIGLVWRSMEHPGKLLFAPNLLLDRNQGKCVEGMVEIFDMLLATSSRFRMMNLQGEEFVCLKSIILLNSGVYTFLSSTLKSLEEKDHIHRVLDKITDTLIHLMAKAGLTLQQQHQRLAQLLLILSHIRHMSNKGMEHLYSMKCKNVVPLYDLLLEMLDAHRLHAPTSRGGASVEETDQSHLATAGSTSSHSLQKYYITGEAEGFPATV

Cc1ccc(C(C)C)cc1
not listed: [9] | [10]
inactive: all other assays above

CC(=O)OCc1ccc2c(c1)OCO2
not listed: [3] | [5]
inactive: all other assays above

CCCCCC(C)=O
inactive: [9] | [10] | [1] | [2] | [4] | [8]

CCCCCCCC(=O)O
26.3 µM (active) and inactive: [5]
not listed: [3] | [6] | [7]
inactive: all other assays above

CCCOCC(C)O (centres undefined)
not listed: [5] | [9] | [10]
inactive: all other assays above

C=C(CC(=O)O)C(=O)O
not listed: [3] | [5]
inactive: all other assays above

O=C(O)C1=NN(c2ccc(S(=O)(=O)O)cc2)C(=O)C1
not listed: [3] | [9] | [10]
inactive: all other assays above

C=C(C)CC(C)(C)C
not listed: [3] | [5]
inactive: all other assays above

CCCCCNCCCCC
not listed: [3] | [5]
inactive: all other assays above

NC1CCCCC1N (centres undefined)
not listed: [3] | [5]
inactive: all other assays above

Cc1cccc(C)c1[N+](=O)[O-]
not listed: [3] | [5]
inactive: all other assays above

CCCCC(CC)COC(=O)c1ccc(C(=O)OCC(CC)CCCC)cc1 (centres undefined)
inactive: [1] | [2] | [3] | [4] | [8]

CCOC(=O)c1ccc(O)cc1
not listed: [3] | [9]
inactive: all other assays above

CCN(CC)CCNC(=O)c1ccc(N)cc1
not listed: [3] | [5]
inactive: all other assays above

Cc1ccccc1Cl
not listed: [9] | [10]
inactive: all other assays above

OCCOCCOCCOCCOCCO
not listed: [3] | [5]
inactive: all other assays above

Cc1cc(CC(=O)O)n(C)c1C(=O)c1ccc(Cl)cc1
not listed: [3] | [5]
inactive: all other assays above

CC(COCC(C)OC(=O)c1ccccc1)OC(=O)c1ccccc1 (centres undefined)
not listed: [3] | [5]
inactive: all other assays above

OCc1ccc(Cl)cc1Cl
inactive: [9] | [10] | [1] | [2] | [4] | [8]

C=CC(=O)NCOCCCC
not listed: [3] | [6] | [7]
inactive: all other assays above

Cc1nnc(NS(=O)(=O)c2ccc(N)cc2)s1
not listed: [9] | [10]
inactive: all other assays above

CC(CN1c2ccccc2Sc2ccccc21)N(C)C (centres undefined)
active: [10] 43.3 µM and 29.8 µM | [2] 49.1 µM and 24.3 µM and 23.7 µM | [4] 24.6 µM and 21.7 µM and 16.8 µM
not listed: [3] | [5]
inactive: all other assays above

CC(=O)OCCC(C)C
inactive: [9] | [10] | [1] | [2] | [4] | [8]

O=C(O)Cc1c[nH]c2ccccc12
not listed: [3] | [5]
inactive: all other assays above

COCN(COC)c1nc(N(COC)COC)nc(N(COC)COC)n1
not listed: [3]
inactive: all other assays above

NCCNCCNCCN
not listed: [3] | [5] | [9]
inactive: all other assays above

CS(=O)(=O)c1ccc(Cl)cc1
not listed: [3] | [5]
inactive: all other assays above

c1cnc2c(c1)ccc1cccnc12
inactive: [6] | [7]
active: [1] 15.5 µM and 30.6 µM and 21.7 µM | [2] 2.43 µM | [8] 5.5 µM

O=C1O[C@H]([C@H](O)CO)C(O)=C1O
inactive: [1] | [2] | [4] | [6] | [7] | [8]
